How the values were obtained:
[1] = target: T1, Inhibitor of nuclear factor kappa-B kinase subunit epsilon (Homo sapiens) (UniProt Q14164); settings: at 1 µM;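 also: reported values are averaged percent inhibition figures against human IKKε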
T1 sequence (whole entry): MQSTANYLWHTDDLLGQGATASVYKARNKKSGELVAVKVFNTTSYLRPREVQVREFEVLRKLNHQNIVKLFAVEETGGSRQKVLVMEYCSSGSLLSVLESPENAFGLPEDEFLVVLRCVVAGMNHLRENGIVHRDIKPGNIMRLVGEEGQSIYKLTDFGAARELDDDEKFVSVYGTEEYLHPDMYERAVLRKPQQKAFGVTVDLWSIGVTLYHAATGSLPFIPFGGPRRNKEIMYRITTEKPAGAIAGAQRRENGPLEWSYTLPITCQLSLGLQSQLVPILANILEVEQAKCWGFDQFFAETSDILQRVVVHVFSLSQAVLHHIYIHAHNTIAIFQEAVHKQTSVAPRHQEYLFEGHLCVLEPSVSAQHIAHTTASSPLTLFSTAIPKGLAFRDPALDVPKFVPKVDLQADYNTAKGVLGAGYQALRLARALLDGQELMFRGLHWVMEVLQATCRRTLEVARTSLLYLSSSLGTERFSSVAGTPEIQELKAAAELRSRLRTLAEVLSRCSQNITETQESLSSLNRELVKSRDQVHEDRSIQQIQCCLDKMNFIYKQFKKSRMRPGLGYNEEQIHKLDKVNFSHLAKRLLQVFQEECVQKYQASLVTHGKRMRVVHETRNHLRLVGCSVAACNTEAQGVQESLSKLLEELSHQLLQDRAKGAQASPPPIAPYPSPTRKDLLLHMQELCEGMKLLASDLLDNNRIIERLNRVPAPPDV

[2] = target: T2, Serine/threonine-protein kinase Nek1 (Homo sapiens) (UniProt Q96PY6); settings: at 0.1 µM
T2 sequence (whole entry): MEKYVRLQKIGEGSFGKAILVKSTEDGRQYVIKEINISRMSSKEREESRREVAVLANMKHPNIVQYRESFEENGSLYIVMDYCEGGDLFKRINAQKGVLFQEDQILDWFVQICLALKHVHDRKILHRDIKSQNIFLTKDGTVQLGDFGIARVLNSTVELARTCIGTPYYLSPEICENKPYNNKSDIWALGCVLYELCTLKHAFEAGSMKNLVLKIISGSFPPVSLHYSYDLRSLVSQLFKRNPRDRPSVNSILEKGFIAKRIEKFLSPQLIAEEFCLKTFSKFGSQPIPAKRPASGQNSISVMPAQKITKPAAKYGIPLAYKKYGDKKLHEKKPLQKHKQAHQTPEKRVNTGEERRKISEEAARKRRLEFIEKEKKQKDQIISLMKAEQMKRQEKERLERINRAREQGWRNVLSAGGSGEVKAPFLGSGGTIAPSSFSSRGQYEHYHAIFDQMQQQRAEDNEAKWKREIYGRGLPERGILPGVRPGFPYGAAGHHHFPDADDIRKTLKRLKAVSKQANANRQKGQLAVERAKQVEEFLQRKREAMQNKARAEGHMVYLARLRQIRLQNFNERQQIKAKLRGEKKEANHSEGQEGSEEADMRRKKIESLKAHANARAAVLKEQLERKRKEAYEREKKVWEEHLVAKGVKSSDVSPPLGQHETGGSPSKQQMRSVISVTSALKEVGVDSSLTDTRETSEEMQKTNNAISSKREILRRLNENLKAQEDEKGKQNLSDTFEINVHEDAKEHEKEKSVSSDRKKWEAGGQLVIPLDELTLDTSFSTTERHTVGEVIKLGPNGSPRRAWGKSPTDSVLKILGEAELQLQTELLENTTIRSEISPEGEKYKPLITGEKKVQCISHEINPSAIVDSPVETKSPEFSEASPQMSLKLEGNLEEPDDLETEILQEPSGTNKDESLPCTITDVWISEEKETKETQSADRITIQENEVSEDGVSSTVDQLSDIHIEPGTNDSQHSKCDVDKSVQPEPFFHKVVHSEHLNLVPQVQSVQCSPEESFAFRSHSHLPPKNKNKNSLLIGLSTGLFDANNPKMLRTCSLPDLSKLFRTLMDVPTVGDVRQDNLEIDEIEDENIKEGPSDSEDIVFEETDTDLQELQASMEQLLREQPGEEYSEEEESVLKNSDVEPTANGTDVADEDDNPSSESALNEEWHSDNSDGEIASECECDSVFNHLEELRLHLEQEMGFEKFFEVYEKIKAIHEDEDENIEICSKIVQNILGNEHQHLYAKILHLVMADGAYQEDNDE

[3] = target: T2, Serine/threonine-protein kinase Nek1 (Homo sapiens); settings: at 1 µM
[4] = target: T3, Serine/threonine-protein kinase Nek2 (Homo sapiens) (UniProt P51955); settings: at 0.1 µM
T3 sequence (whole entry): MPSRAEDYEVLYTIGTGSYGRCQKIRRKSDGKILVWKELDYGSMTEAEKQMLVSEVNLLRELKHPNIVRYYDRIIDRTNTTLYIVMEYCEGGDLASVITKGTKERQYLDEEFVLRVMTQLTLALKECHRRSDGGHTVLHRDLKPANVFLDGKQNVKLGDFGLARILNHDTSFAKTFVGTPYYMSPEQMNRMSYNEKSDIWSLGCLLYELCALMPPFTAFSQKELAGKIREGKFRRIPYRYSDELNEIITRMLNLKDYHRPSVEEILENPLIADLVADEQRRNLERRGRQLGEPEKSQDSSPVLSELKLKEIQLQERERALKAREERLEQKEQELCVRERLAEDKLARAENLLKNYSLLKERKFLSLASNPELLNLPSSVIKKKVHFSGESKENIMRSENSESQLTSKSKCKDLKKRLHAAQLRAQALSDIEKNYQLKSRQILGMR

[5] = target: T3, Serine/threonine-protein kinase Nek2 (Homo sapiens); settings: at 1 µM
[6] = target: Serine/threonine-protein kinase Nek6 (Homo sapiens) (UniProt Q9HC98); settings: at 0.1 µM
[7] = target: Serine/threonine-protein kinase Nek6 (Homo sapiens) (UniProt Q9HC98); settings: at 1 µM
[8] = target: Serine/threonine-protein kinase Nek7 (Homo sapiens) (UniProt Q8TDX7); settings: at 0.1 µM
[9] = target: Serine/threonine-protein kinase Nek7 (Homo sapiens) (UniProt Q8TDX7); settings: at 1 µM
[10] = target: T4, Serine/threonine-protein kinase Nek9 (Homo sapiens) (UniProt Q8TD19); settings: at 0.1 µM
T4 sequence (whole entry): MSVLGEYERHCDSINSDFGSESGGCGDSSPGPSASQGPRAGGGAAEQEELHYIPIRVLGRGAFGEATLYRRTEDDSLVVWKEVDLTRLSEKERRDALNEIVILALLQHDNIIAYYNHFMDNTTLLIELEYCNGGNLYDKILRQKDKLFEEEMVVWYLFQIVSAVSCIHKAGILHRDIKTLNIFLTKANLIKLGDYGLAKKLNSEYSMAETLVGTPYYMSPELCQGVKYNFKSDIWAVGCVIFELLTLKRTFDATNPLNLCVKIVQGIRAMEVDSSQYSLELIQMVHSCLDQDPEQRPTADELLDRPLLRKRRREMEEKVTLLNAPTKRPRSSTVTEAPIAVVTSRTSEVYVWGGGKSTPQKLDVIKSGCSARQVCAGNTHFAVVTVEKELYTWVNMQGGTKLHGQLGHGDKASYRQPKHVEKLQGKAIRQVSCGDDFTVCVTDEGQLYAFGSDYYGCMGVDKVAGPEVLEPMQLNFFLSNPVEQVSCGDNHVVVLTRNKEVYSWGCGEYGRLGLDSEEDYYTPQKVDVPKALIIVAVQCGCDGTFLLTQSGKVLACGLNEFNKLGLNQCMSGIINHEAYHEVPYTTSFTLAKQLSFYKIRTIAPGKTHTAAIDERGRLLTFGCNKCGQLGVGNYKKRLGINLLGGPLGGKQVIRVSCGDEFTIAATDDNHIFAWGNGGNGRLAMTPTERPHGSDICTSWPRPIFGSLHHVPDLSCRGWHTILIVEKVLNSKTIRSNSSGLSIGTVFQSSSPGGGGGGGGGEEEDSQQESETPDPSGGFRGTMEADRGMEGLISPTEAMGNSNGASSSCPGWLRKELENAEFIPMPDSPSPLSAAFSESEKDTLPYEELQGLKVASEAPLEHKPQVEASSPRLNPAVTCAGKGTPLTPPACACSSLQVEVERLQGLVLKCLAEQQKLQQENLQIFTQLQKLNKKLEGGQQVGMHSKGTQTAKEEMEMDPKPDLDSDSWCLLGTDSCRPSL

[11] = target: T4, Serine/threonine-protein kinase Nek9 (Homo sapiens); settings: at 1 µM
[12] = target: Serine/threonine-protein kinase PLK1 (Homo sapiens) (UniProt P53350); settings: at 0.1 µM
[13] = target: Serine/threonine-protein kinase PLK1 (Homo sapiens) (UniProt P53350); settings: at 1 µM
[14] = target: T5, Dual specificity protein kinase TTK (Homo sapiens) (UniProt P33981); settings: at 0.1 µM
T5 sequence (whole entry): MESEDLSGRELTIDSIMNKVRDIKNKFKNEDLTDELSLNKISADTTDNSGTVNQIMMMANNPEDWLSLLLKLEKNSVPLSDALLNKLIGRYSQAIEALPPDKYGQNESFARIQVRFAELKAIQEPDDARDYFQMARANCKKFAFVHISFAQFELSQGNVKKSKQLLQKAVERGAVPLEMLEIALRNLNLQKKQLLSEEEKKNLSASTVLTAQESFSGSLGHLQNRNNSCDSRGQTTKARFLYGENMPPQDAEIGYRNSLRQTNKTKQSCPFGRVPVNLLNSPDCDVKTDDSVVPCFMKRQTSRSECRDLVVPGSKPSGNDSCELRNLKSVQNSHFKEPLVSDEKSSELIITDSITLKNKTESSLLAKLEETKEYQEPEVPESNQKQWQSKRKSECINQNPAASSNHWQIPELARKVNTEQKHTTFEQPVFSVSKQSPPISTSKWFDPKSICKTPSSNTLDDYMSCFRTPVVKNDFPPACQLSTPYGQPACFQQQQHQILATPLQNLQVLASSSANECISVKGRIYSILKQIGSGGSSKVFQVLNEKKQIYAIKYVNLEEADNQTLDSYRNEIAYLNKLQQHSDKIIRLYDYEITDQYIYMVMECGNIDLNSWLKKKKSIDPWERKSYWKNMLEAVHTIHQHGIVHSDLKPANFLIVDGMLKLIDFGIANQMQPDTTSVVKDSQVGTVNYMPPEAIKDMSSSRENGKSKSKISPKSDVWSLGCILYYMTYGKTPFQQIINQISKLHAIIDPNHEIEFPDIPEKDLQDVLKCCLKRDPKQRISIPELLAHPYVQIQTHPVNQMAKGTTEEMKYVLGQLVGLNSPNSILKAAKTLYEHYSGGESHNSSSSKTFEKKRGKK

[15] = tested on: T6, Receptor-type tyrosine-protein kinase FLT3 (Homo sapiens), P36888 [D835Y]; settings: at 1 µM
T6 sequence (whole entry): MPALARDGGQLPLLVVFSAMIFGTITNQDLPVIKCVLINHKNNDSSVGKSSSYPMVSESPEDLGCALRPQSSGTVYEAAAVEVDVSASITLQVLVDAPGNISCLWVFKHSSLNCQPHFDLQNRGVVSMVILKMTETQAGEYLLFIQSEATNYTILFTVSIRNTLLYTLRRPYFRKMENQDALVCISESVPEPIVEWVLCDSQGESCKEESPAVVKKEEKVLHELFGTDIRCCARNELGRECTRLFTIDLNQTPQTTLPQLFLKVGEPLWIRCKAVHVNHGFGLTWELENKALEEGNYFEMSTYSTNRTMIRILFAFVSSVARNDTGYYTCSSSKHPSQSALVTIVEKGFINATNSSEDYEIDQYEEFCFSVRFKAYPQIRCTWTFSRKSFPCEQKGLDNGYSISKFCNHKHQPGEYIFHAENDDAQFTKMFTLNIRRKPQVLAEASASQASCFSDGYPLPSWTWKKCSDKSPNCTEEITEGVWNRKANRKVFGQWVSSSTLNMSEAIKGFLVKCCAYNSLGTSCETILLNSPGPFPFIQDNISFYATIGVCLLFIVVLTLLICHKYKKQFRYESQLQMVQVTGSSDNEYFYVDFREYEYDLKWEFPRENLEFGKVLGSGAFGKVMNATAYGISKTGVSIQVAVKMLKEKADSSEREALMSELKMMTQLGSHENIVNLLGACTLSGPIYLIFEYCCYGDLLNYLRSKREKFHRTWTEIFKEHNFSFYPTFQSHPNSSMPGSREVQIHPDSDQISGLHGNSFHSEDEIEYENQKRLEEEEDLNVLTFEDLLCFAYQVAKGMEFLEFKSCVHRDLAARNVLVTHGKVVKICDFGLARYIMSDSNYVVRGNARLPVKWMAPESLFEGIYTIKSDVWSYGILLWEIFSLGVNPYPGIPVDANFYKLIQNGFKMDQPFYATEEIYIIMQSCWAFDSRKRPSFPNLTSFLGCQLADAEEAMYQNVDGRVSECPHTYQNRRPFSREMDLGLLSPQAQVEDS

[16] = target: Vascular endothelial growth factor receptor 3 (Homo sapiens) (UniProt P35916); settings: at 0.1 µM
[17] = target: Vascular endothelial growth factor receptor 3 (Homo sapiens) (UniProt P35916); settings: at 1 µM
[18] = target: Macrophage colony-stimulating factor 1 receptor (Homo sapiens) (UniProt P07333); settings: at 0.1 µM
[19] = target: Macrophage colony-stimulating factor 1 receptor (Homo sapiens) (UniProt P07333); settings: at 1 µM
[20] = target: Tyrosine-protein kinase Fyn (Homo sapiens) (UniProt P06241); settings: at 0.1 µM
Chain of Tyrosine-protein kinase Fyn (Homo sapiens) (P06241 2-537 limits assumed): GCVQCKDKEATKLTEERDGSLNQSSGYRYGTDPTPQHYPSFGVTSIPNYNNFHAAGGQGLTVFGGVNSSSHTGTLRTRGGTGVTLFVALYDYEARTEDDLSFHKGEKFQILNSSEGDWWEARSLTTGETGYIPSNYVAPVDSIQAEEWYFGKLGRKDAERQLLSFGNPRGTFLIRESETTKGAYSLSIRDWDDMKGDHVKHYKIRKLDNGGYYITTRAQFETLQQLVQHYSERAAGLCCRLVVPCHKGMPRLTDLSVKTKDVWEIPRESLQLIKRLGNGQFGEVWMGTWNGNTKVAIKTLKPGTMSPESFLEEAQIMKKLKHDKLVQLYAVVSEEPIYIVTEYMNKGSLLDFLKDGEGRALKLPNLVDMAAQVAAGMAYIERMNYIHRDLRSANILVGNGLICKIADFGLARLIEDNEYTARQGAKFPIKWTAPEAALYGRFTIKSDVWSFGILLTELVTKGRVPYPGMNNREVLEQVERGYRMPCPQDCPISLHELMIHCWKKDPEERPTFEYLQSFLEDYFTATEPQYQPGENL

Chain of Serine/threonine-protein kinase Nek7 (Homo sapiens) (Q8TDX7 whole entry, looked up): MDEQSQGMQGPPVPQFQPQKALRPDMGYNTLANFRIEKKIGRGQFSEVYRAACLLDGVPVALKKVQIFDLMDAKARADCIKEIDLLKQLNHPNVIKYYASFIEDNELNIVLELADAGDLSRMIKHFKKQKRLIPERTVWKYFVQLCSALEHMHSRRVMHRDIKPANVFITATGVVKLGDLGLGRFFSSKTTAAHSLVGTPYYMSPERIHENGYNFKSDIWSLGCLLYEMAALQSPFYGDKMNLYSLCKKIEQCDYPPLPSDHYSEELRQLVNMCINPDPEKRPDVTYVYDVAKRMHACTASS
Chain of Vascular endothelial growth factor receptor 3 (Homo sapiens) (P35916 whole entry): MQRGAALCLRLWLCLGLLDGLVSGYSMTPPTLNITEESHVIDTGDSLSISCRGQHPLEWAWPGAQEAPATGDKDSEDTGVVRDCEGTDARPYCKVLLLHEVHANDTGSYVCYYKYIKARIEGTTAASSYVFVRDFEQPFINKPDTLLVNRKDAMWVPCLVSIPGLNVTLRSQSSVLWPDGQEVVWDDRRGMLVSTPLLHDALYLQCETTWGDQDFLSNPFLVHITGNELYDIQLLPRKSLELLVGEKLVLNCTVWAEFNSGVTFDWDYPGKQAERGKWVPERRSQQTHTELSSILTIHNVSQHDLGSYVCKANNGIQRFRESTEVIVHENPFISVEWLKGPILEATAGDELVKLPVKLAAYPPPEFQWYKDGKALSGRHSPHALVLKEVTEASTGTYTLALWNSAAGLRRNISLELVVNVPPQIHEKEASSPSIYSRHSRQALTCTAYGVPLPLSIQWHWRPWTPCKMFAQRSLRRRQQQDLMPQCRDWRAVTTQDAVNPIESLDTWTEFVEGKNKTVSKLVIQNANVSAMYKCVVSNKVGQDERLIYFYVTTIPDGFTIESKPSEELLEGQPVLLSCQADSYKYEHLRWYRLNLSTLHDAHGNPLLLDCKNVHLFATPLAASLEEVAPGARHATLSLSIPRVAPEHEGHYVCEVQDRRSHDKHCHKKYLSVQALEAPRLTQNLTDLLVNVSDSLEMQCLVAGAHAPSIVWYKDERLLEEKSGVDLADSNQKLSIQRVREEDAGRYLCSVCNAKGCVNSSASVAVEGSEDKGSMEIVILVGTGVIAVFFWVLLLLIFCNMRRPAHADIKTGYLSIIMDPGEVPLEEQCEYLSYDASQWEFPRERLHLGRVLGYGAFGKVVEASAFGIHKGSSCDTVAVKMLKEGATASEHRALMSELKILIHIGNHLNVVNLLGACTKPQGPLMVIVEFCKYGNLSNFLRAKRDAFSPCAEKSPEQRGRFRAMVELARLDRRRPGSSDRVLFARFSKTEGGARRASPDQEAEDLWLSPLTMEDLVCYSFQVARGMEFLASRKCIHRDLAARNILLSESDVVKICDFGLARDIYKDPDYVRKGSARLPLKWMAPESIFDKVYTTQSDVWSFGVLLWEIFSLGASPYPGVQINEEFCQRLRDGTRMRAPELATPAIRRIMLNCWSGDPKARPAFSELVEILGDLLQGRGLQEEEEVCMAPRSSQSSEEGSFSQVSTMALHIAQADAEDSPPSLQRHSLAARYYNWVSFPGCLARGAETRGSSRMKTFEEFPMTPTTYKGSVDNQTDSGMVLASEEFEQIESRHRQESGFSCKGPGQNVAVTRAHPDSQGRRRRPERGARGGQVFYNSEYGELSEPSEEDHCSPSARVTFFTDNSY
Chain of Serine/threonine-protein kinase Nek6 (Homo sapiens) (Q9HC98 whole entry): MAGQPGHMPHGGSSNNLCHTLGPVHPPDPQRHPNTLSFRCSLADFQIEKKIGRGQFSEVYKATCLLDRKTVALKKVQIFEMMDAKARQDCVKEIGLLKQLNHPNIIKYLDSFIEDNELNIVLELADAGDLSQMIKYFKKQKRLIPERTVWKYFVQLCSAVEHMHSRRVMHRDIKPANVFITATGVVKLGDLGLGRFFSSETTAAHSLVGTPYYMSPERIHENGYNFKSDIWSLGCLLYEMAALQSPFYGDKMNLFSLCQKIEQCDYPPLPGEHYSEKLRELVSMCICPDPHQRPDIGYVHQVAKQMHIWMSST
Chain of Macrophage colony-stimulating factor 1 receptor (Homo sapiens) (P07333 whole entry): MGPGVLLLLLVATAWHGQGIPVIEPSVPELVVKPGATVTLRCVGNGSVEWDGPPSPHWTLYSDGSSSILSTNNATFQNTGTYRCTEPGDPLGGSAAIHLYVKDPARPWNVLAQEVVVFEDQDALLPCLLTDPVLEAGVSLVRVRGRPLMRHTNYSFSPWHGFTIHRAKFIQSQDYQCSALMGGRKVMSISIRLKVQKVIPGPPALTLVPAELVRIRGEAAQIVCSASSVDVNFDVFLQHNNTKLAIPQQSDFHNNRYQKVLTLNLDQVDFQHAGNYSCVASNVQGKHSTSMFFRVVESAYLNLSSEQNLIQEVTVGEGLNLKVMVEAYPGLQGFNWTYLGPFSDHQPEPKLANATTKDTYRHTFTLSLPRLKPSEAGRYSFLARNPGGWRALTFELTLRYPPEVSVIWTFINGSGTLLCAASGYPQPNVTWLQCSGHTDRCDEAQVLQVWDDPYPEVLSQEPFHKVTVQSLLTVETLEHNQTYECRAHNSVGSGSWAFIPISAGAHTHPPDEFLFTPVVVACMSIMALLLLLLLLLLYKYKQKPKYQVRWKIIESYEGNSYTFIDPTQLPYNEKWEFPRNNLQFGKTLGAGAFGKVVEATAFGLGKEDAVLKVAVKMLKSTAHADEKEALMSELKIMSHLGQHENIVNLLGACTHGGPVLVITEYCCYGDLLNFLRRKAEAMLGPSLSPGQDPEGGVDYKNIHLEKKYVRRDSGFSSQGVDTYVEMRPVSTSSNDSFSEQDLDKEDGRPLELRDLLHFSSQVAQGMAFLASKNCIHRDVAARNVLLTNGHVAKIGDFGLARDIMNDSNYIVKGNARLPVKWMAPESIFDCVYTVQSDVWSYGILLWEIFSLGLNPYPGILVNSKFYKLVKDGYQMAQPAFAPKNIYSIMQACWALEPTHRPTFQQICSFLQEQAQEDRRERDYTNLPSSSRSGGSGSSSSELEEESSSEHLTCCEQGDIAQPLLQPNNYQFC
Chain of Serine/threonine-protein kinase PLK1 (Homo sapiens) (P53350 whole entry): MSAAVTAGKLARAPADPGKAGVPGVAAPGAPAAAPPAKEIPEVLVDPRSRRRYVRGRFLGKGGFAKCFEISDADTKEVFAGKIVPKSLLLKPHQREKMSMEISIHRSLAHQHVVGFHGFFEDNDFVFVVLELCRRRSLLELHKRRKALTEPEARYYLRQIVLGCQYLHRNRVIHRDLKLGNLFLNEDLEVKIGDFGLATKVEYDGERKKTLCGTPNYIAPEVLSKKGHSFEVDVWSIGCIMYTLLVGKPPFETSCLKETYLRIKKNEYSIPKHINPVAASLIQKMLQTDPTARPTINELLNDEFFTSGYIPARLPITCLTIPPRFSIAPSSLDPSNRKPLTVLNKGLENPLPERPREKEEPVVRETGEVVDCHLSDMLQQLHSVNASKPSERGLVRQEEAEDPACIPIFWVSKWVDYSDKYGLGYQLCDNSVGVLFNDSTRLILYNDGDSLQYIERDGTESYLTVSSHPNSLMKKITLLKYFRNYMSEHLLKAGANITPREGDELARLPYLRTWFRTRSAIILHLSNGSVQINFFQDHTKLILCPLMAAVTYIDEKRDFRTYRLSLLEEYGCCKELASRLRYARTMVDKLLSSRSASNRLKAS

Row | Structure (SMILES) | inhibition [1] | inhibition [2] | inhibition [3] | inhibition [4] | inhibition [5] | inhibition [6] | inhibition [7] | inhibition [8] | inhibition [9] | inhibition [10] | inhibition [11] | inhibition [12] | inhibition [13] | inhibition [14] | inhibition [15] | inhibition [16] | inhibition [17] | inhibition [18] | inhibition [19] | inhibition [20]
1 | CC1=C(C(=O)Nc2ccc3[nH]nc(C)c3c2)C(c2ccc(C(F)(F)F)cc2)CC(=O)N1 (stereo not given) | 2.46% | 1.56% | 2.57% | 3.16% | 3.29% | 1.24% | -1.35% | 3.34% | 2.74% | 1.92% | -5.55% | 3.32% | 0.85% | 4.14% | 5.4% | 5.85% | 2.72% | 1.56% | 2.04% | 2.88%
2 | O=C(O[C@H]1CN[C@H](C#Cc2cc3ncnc(Nc4ccc(OCc5cccc(F)c5)c(Cl)c4)c3s2)C1)N1CCOCC1 | 9.71% | 3.33% | 4.01% | 6.18% | 8.23% | 1.15% | 2.74% | 4.68% | 3.68% | 5.79% | 13.5% | 3.78% | 4.55% | 12.4% | -1.26% | 6.24% | 3.14% | 1.07% | 1.72% | 3.75%

— ChEMBL document CHEMBL1961873, “Compounds: GSK PKIS; Assays: Nanosyn kinase panel” (2012)
